Screening data as filed in PubChem BioAssay.
Sampled rows, rich in hits. Any-hit rate of the full collection: about 19%.
HT1080 IDH1KD tx – kills HT-1080 cells with IDH1 knockdown; HT-1080 IDH1 knockdown viability, ATP luminescence, 48 h; Potency, µM (titrated, usually from 46.1 µM), most hits filed as cytotoxic; 360,000 tested, 2% active; AID 686971
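HT-1080-IDH1KD cells (IDH1 knocked down), 750/well in RPMI with 5% FBS, treated with compound 48 h at 37 degrees C. Viability by CellTiter-Glo luminescence, normalised to DMSO and no-cell wells; concentration-response curves classed.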
HT1080NT lethal – kills 2HG-producing HT-1080-NT fibrosarcoma cells | HT-1080-NT fibrosarcoma viability, CellTiter-Glo ATP luminescence, 48 h | Potency, µM (titrated, usually from 46.1 µM), hits mostly cytotoxic | 360,000 tested, 1.6% active | AID 686970;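 further: NT is the 2HG producing partner of a matched IDH1 knockdown line; nearly all actives have a fitted effect of over 55% in size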
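Viability by CellTiter-Glo luminescence after 48 h compound exposure at 37C of HT-1080-NT cells (750/well, RPMI, 5% FBS). % activity scaled between DMSO wells and medium-only wells, then curve-fitted and categorized by curve class.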
DT40 TDP1 no CPT – qHTS for Inhibitors of human tyrosyl-DNA phosphodiesterase 1 (TDP1): qHTS in cells in absence of CPT; Potency, µM (series often up to 46.2 µM), hits mostly inhibitors; 420,000 tested, 15% active; DT40 Tdp1-/- hTDP1 cells, no CPT, ATP luminescence, 48 h; further: nearly all actives have a fitted effect of over 55% in size
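DT40 Tdp1-/-;hTDP1 cells, no CPT (DMSO vehicle only), 400 cells/well; compounds pin-transferred; ≥48 hr, 37 °C; CellTiter-Glo 30 min RT dark, luminescence read.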
DT40 TDP1 CPT – growth inhibition of DT40 Tdp1-/-;hTDP1 cells with camptothecin (screen for TDP1 inhibitors). chicken DT40 Tdp1-/-;hTDP1 cells + 20 nM CPT, ATP luminescence, 48 h. Potency, µM (titrated, usually from 46.2 µM), actives largely listed as inhibitors. 420,000 tested, 12% active. AID 686979; further: nearly all actives have a fitted effect of over 55% in size
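Cell growth measured by CellTiter-Glo luminescence after a minimum 48 h, 37 C compound exposure with 20 nM CPT in Tdp1-knockout DT40 cells stably expressing hTDP1, seeded 400/well; qHTS titration format.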
IL1B secr inh – blocks inflammasome-driven IL-1 beta release. THP-1 LPS/ATP IL-1B secretion, AlphaLISA, 16 h; hits give low values. activity change, % at 57.5 µM. 360,000 tested, 4.7% active; in the data active means activity change below about -50%; inconclusive means mostly about -30% to -49%
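THP-1 cells pretreated 1 hr with compounds (up to 57.5 uM final), then stimulated with LPS (250 ng/mL final) plus ATP (1.25 mM final); secreted IL-1B measured by AlphaLISA after 16 hr, decreased signal indicating inhibition.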
Large screens that a line does not name were inactive. Unless noted, the call rests on the fitted dose curve; in most records, active means well fitted curve in the direction sought with a large enough effect; inconclusive means small, poorly fitted or top-dose-only effect, or another doubt; inactive means no such curve, though single readings can be large; an effect the other way counts as inactive or inconclusive.

Cc1ccsc1/C=C1\SC(N2CC(C)OC(C)C2)=NC1=O (stereo unspecified)	DT40 TDP1 no CPT 15µM, DT40 TDP1 CPT inconclusive
CCCC(=O)Nc1c2c(nn1-c1ccc([N+](=O)[O-])cc1)CS(=O)(=O)C2	none
O=C(Nc1ccccc1Cl)C(=O)c1cn(CC(=O)N2CCOCC2)c2ccccc12	none
CCCC(=O)c1ccc(N2CCC(C)CC2)c(F)c1	DT40 TDP1 no CPT inconclusive, DT40 TDP1 CPT inconclusive
O=C(C1CCC(=O)N1Cc1ccccc1Cl)N1CCN(c2cccc(Cl)c2)CC1 (stereo unspecified)	HT1080 IDH1KD tx inconclusive, DT40 TDP1 no CPT 23µM, DT40 TDP1 CPT 23µM
Cc1ccccc1Cn1c(O)c(N=NC(=S)Nc2ccccc2F)c2ccccc21	DT40 TDP1 no CPT 6.51µM, DT40 TDP1 CPT 5.8µM
O=C(COC(=O)c1cccs1)Nc1nnc(-c2ccccc2)o1	DT40 TDP1 CPT inconclusive
COc1ccccc1CN1CCC2(CC1)CCN(C(=O)c1cc(C(F)(F)F)cc(C(F)(F)F)c1)CC2	DT40 TDP1 no CPT 21µM, DT40 TDP1 CPT inconclusive (no result: HT1080 IDH1KD tx, HT1080NT lethal, IL1B secr inh)
CN(C)CCCNC(=O)CC1C[C@H](C(=O)N2CCCCC2)[C@@]2(CCc3ccccc3)c3[nH]c4ccccc4c3CCN2C1=O (stereo partly specified)	DT40 TDP1 no CPT 13µM, DT40 TDP1 CPT 20.6µM, IL1B secr inh inconclusive
Cc1cc(=O)n2c3c(c4c(cc13)c(CN(C)C)cc(=O)n4C)OC2	HT1080 IDH1KD tx inconclusive, DT40 TDP1 no CPT 6.5µM, DT40 TDP1 CPT 8.2µM
COc1ccccc1OCCNC(=O)C1CC(=O)N(c2cccc(SC)c2)C1 (stereo unspecified)	DT40 TDP1 no CPT inconclusive
CC(=O)Nc1ccc(NC(=O)C(Cc2ccccc2)NC(=O)C2CCC(C)CC2)cc1 (stereo unspecified)	none
CCn1cc(CN2CCC(n3nccc3NC(=O)c3cccc(F)c3)CC2)cn1	none
Cc1ccn2c(Nc3ccc4c(c3)OCO4)c(-c3ccc(C)o3)nc2c1	DT40 TDP1 no CPT inconclusive, DT40 TDP1 CPT 15µM (no result: HT1080 IDH1KD tx, HT1080NT lethal, IL1B secr inh)
Cn1c(NCC(O)c2ccccc2)nc2c1c(=O)n(Cc1ccc(Cl)cc1)c(=O)n2C (stereo unspecified)	HT1080NT lethal inconclusive, DT40 TDP1 no CPT 21µM, DT40 TDP1 CPT 16µM
O=C(c1cc(COc2cccc(C(F)(F)F)c2)on1)N1C[C@@H]2CCC[C@H]1C2	DT40 TDP1 no CPT inconclusive, DT40 TDP1 CPT inconclusive, IL1B secr inh inconclusive
CC[C@H](C)[C@H](NC(=O)OCc1ccccc1)C(=O)OCC(=O)Nc1ccc(N2CCOCC2)cc1	none
CC(=O)c1ccc(NC(=O)NCc2ccc(F)cc2)cc1	IL1B secr inh inconclusive
Cc1ccc(-c2nnc(SCc3ccccc3C#N)o2)cc1	DT40 TDP1 no CPT inconclusive (no result: HT1080 IDH1KD tx, HT1080NT lethal, IL1B secr inh)
CC(C)(C)c1ccc(CN(Cc2ccco2)Cc2nnnn2C2CCCC2)cc1	HT1080 IDH1KD tx inconclusive, DT40 TDP1 no CPT 15µM, DT40 TDP1 CPT 21µM
CCCN1CCN(CCCNC(=O)CCCn2nc(C)c3sc4ccccc4c3c2=O)CC1	none
CCc1nc2ccc(C(=O)Nc3ccc(OC)c(OC)c3)cn2c1N(CC)CCOC	DT40 TDP1 no CPT inconclusive, DT40 TDP1 CPT inconclusive
O=C(CNC(c1ccccc1)c1ccccc1)Nc1c(F)cccc1F	DT40 TDP1 no CPT 16µM, DT40 TDP1 CPT inconclusive
CC(=O)Nc1cccc(C(=O)Nc2ccccc2N2CCOCC2)c1	HT1080 IDH1KD tx inconclusive, HT1080NT lethal inconclusive, DT40 TDP1 no CPT 25.9µM, DT40 TDP1 CPT inconclusive
COC(CNC(=O)c1cnn2c(C)c(Cc3ccccc3)c(C)nc12)OC	DT40 TDP1 no CPT 16µM, DT40 TDP1 CPT inconclusive, IL1B secr inh inconclusive
